# Compound activity as filed in PubChem BioAssay.
# KCNQ2 pot = potentiators of rat KCNQ2 potassium channel; CHO-K1 KCNQ2, FluxOR thallium flux fluorescence; hits give high values; B-score at 10 µM; 310,000 compounds, 0.54% hits; AID 2239;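 active = fluorescence ratio B-score at least 3 SD of library B-scores, with initial fluorescence B-score within 3 of them, cut at about 5.3 in these data; same plate scores as AID 2156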;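 also: B-score of peak minus minimum over baseline fluorescence ratio after K+ and Tl+ stimulus; positive B-score means potentiation of KCNQ2 with more thallium influx and brighter signal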
# Target sequence (O88943 whole entry, looked up): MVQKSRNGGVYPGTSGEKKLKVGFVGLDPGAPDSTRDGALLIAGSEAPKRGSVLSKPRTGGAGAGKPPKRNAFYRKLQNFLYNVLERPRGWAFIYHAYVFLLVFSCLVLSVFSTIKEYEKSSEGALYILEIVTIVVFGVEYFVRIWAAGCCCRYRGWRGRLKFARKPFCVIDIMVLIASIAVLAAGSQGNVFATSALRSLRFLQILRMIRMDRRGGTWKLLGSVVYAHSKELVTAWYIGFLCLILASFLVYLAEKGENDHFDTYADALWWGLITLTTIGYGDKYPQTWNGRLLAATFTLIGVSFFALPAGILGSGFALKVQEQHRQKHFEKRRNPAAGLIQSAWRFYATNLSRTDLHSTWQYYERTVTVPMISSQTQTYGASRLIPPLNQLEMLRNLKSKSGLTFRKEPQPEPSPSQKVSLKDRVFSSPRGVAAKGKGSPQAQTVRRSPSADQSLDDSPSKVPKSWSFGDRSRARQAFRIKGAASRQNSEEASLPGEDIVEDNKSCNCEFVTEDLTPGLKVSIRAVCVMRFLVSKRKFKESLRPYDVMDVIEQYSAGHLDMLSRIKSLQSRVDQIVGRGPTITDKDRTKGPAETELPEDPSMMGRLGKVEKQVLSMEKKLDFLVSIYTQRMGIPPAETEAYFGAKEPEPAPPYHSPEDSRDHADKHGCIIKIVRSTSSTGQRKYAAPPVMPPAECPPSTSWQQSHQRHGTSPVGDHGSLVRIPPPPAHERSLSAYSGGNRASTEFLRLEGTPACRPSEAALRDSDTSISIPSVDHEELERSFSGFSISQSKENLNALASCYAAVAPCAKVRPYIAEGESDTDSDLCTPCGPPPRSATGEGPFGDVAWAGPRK
# KCNQ2 inh = KCNQ2 (rat) channel inhibition | B-score at 10 µM | O88943 | 310,000 compounds, 1.1% hits | CHO-K1 KCNQ2, FluxOR thallium flux, 20 min; hits give low values;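 active = fluorescence ratio B-score at most minus 3 library SDs, with starting brightness B-score within 2 library SDs, cut at about -5.5 in these data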
# Starred values were filed as active, the others as inactive; i = inactive; x = no result given. Compounds with a hit are over-represented: about 1.6% of the library has one in this group of screens.
SMILES,KCNQ2 pot,KCNQ2 inh
Cc1ccc(C(=O)Nc2cccc(C(=O)N3CCOCC3)c2)cc1Cl,2.77,i
Cc1ccc(-c2nc3c(c(=O)[nH]c(=O)n3CC(C)C)n2CC(C)C)cc1[N+](=O)[O-],x,i
Oc1ccccc1C1=NN(c2ccccc2)C(c2ccc(F)cc2)C1 (stereo not drawn),2.9,i
CN(Cc1ccccc1)S(=O)(=O)c1csc(C(N)=O)c1,x,i
Cn1c(SC/C=C/c2ccccc2)nnc1-c1cccs1,x,i
CCN(C(=O)c1cc(S(=O)(=O)N2CCc3ccccc32)cn1C)c1ccccc1,x,i
C=CCn1c(Cc2cccs2)nnc1SCC(=O)Nc1cc(OC)cc(OC)c1,x,i
COc1cc2cc(C(c3nnnn3C3CCCC3)N3CCCCCC3)c(=O)[nH]c2cc1OC (stereo not drawn),-10.8,-10.8*
COc1ccc([C@H]2[C@H](C(=O)OC(C)(C)C)N3N=Cc4ccccc4C3C23C(=O)c2ccccc2C3=O)cc1OC (stereo partly drawn),x,i
O=C(O)COCC(=O)Nc1ccc(-n2cnnn2)cc1,1.07,i
CCOC(=O)C1=C(C)N(c2ccccc2)C(=O)/C1=C\c1cccs1,x,i
COc1ccc(-c2nn(-c3ccccc3)cc2C(=O)NC(=S)Nc2cc(Cl)ccc2Cl)cc1,-7.68,-7.68*
Cc1cc(C(=O)C(C)OC(=O)c2cnccn2)c(C)n1-c1ccccc1 (stereo not drawn),x,i
CCOC(=O)c1c(S(=O)(=O)NCc2ccc(C)o2)c(C)n(C)c1C,x,i
COc1ccc(NC(=O)COc2cccc(-n3cnnn3)c2)cc1,0.56,i
COc1ccc(NC(=O)CN(c2ccc(OC)c(Cl)c2)S(=O)(=O)c2ccccc2)c(OC)c1,x,i
C(=N\N(c1ccccc1)c1ccccc1)/c1ccccn1,-6.21,-6.21*
CCC(=O)n1nc(NCc2ccccc2OC)nc1NCc1ccccc1OC,-7.34,-7.34*
c1ccc2c(Nc3nc(N4CCOCC4)c4ccccc4n3)cccc2c1,-6.55,-6.55*
Clc1ccc(CSc2nnc(CNc3cccc(Cl)c3)o2)cc1,-5.7,-5.7*
Cc1ccc(C23CC4CC(CC(C(=O)NC(C)C(N)=O)(C4)C2)C3)cc1 (stereo not drawn),1.86,i
CN(CCc1ccccc1)C(=O)c1cc(COc2cccc(C(F)(F)F)c2)on1,-5.54,-5.54*
CCN(CC)S(=O)(=O)c1cccc(C(=O)OCC(=O)NCc2ccccc2OC)c1,-6.5,-6.5*
COc1ccc(-c2cc(C(=O)N3CCN(C(c4ccccc4)c4ccccc4)CC3)no2)cc1,x,i
N#Cc1ccc(Cl)cc1NC(=O)CSc1nc2nc(-c3cccs3)cc(C(F)(F)F)c2c(=O)[nH]1,1.54,i
SMILES,KCNQ2 pot,KCNQ2 inh
O=C(Nc1ccc(Oc2ccccc2)nc1)C1CCCCN1Cc1ccc(OCCO)cc1 (stereo not drawn),0.65,i
CCn1cc(S(=O)(=O)NCCc2ccc(OC)c(OC)c2)cn1,x,i
CC(C)(C)c1ccc(NC(=O)CNC2CCCc3ccccc32)cc1 (stereo not drawn),-6.9,-6.9*
C/C(=N\NC(=O)C(=O)Nc1cc(C)ccc1C)c1ccncc1,1.6,i
CCC1CCCCN1C(=O)C1CC(c2cc(Cl)c(OC)cc2OC)=NO1 (stereo not drawn),-6.23,-6.23*
Cc1cc(C)c(NC(=O)Nc2ccccc2C)c(Cl)c1,0.11,i
O=C(NNC(=O)c1cc(-c2ccncc2)nc2ccccc12)c1ccccc1O,0.94,i
O=C(CSCc1cc(=O)n2ccsc2n1)Nc1ccccc1,0.4,i
CCn1c(CNC(=O)c2ccccc2OC)nnc1SCC(=O)c1ccc(F)cc1,x,i
O=C(Nc1cccc(Cl)c1)N1N=CCC1c1ccccc1 (stereo not drawn),-6.15,-6.15*
CC(=O)N(CCC1(c2ccc(C)cc2)CCOC(C(C)C)C1)Cc1ccco1 (stereo not drawn),-6.01,-6.01*
Cc1cc2c(c(=O)o1)C(c1ccc([N+](=O)[O-])o1)C(C#N)=C(N)O2 (stereo not drawn),7.7*,i
CCN1CCN(C(=O)c2ccc3c(c2)c(C)c(C)n3Cc2ccccc2)CC1,x,i
CCn1cc(CCCC(=O)NCc2ccccc2OC)c2ccccc21,x,i
CC(C)(C)c1ccc(OCC(=O)NNC(=S)NC(=O)c2ccco2)c(Br)c1,x,i
O=C(NC1CCN(Cc2ccccc2)CC1)c1ccccc1Cl,0.43,i
Cc1ccc(C(C)C)c(OCC(=O)N/N=C/c2cccn2C)c1,x,i
Cc1ccccc1CSc1ccc(-c2ccc3c(c2)OCO3)nn1,-5.77,-5.77*
COc1ccc(Sc2ccccc2CN(C)C)cc1OC,0.47,i
O=S(=O)(c1ccc(Oc2ccc(Cl)cc2)c(S(=O)(=O)N2CCCCC2)c1)N1CCCCC1,-7.17,-7.17*
CCCCCC(=O)Nc1cccc2ccccc12,5.73*,i
CC1CCCN(C(=O)C(Cc2ccccc2)n2cccc2)C1 (stereo not drawn),-6.45,-6.45*
C/C(=C\c1ccccc1)C(=O)N1CCN(c2cccc(C(F)(F)F)c2)CC1,-6.22,-6.22*
N#Cc1ccc(C(=O)Nc2ccc([N+](=O)[O-])cc2)c(F)c1,0.01,i
CC1CCCCC12NC(=O)N(CC(=O)NC1CCCc3ccccc31)C2=O (stereo not drawn),x,i
SMILES,KCNQ2 pot,KCNQ2 inh
C=CCn1c(SCC(=O)NC(C)(C)C)nnc1-c1ccccc1O,x,i
Cc1ccc(NC(=O)CN(C)CC(=O)NC2CCCc3ccccc32)cc1 (stereo not drawn),x,i
Oc1c(Cl)cc(CN2CCCCC2)c2cccnc12,x,i
O=C(NC1CCCCC1)c1ccc(-n2cnnn2)cc1,0.02,i
O=C(/C=C/c1ccc(-c2ccccc2[N+](=O)[O-])o1)c1ccc(Br)cc1,-7.22,-7.22*
O=C1CC(c2ccccc2)=Nc2ccccc2N1Cc1ccccc1,-6.15,-6.15*
CCOC(=O)c1c(-n2c(C)cc(C=O)c2C)sc2c1CCCC2,-6.12,-6.12*
O=C(CSc1nnc(-c2ccncc2)n1Cc1ccccc1)NC1CCCc2ccccc21 (stereo not drawn),-5.75,-5.75*
O=C(c1ccc2ccccc2c1)N1CCCCC1,0.86,i
COc1cc(C)c(C)cc1S(=O)(=O)n1c(C)nc2ccccc21,x,i
O=C(COC(=O)CCc1c[nH]c2ccccc12)NCc1ccccc1,x,i
COc1ccc(S(=O)(=O)N2CCC(C(=O)Oc3cccc(C)c3)CC2)cc1OC,0.52,i
COc1cccc(CN(C)C(=O)c2cc(COc3ccc4ncccc4c3)on2)c1,-7.46,-7.46*
CCCCCNC(=O)c1ccc2c(=O)[nH]c3c(C(=O)NCC4CCCO4)sc(=S)n3c2c1 (stereo not drawn),-5.67,-5.67*
COc1cccc(N2CCN(c3ncnc4c3[nH]c3ccccc34)CC2C)c1 (stereo not drawn),-11.1,-11.1*
O=c1[nH]c(NCCO)nnc1Cc1ccccc1,x,i
Cc1cc(C)n(-c2nc3ccccc3nc2N2CCN(S(=O)(=O)c3ccc(F)c(C)c3)CC2)n1,x,i
COc1ccccc1CNCC(O)(c1ccc(Cl)cc1)c1ccc(Cl)cc1,x,i
CC(C)Cn1c(-c2cc(Br)ccc2F)nc2c1c(=O)[nH]c(=O)n2CC(C)C,-6.46,-6.46*
Cc1ccc(C(=O)NC(=S)Nc2ccccc2N2CCOCC2)cc1C,-6.1,-6.1*
CC(C)CN(C(=O)c1cccc(S(=O)(=O)N2CCN(Cc3ccccc3)CC2)c1)C1CCS(=O)(=O)C1 (stereo not drawn),1.14,i
